This is an account of results in PubChem BioAssay (NCATS).

A short description of test [1]: qHTS assay for small molecule agonists of the antioxidant response element (ARE) signaling pathway (AID 651741; active means well fitted activation curve with a large enough effect in the signal ratio; the % refers to the signal ratio; further: potency means the concentration at half of the fitted maximal effect; on activation: % of control where 0% means no effect). Put shortly:
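Seeding 2,000 ARE-bla HepG2 cells per well preceded a 5 h incubation at 37 C/5% CO2 and a 16 h compound exposure at 37 C. Beta-lactamase reporter activity was then quantified by fluorescence after 2 h with LiveBLAzer B/G FRET substrate.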

A short description of test [2]: qHTS assay for small molecule activators of the nuclear factor-kappa B (NF-kB) signaling pathway (AID 651749; active means well fitted activation curve with a large enough effect in the signal ratio; the % refers to the signal ratio; further: series mostly up to about 77 µM; % of control where 0% means no effect). Conditions: NF-kB-bla ME-180 cells, beta-lactamase FRET ratio, 16 h; hits give high values. An outline of the steps: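 Stably transfected ME-180 line; NF-kB response element upstream of beta-lactamase. Treatment: compound or DMSO, 16 hr. Detection: fluorescent FRET substrate.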
For orientation: qHTS replaces the single test concentration by a dilution series.

A short description of test [3]: qHTS assay for small molecule disruptors of the mitochondrial membrane potential - 1 hr assay (AID 651754; calls by dose curve; further: nearly all actives have a fitted effect of over 35% in size; further: potency means the concentration at half of the fitted maximal effect). An outline of the steps: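 HepG2 cells, attached overnight at 37C, were exposed to compound or DMSO vehicle for 1 hr at 37C, 5% CO2, then stained with Mito-MPS dye for 30 min. Red aggregate versus green monomer fluorescence reports membrane potential.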
Test [4] is described as follows: qHTS assay to identify small molecules that stimulate interleukin-8 (IL-8) secretion (AID 651758; active means well fitted activation curve with a large enough effect in the signal ratio; the % refers to the signal ratio; further: potency means the concentration at half of the fitted maximal effect; on activation: 0% is about no effect). Put shortly:
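Secreted IL-8 measured by TR-FRET sandwich (cryptate and XL665 antibodies) from THP-1 cells exposed to compound overnight (16 hrs, 37 C).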

In test [5] the target is Peroxisome proliferator-activated receptor alpha (Homo sapiens) (UniProt Q07869). Kind of test: qHTS assay for small molecule agonists of the peroxisome proliferator-activated receptor alpha (PPARalpha) signaling pathway (AID 651778). Further: % of control where 0% means no effect. Conditions: PathHunter PPARalpha complementation, chemiluminescence, 6 h; max response: hits give high values. An outline of the steps:
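Chemiluminescence from complemented enzyme reported PPARalpha activation in cells after 6 hr of compound treatment at 37 C. The detection reagent was incubated for 60 min at room temperature, and compounds were scored as agonists.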

Test [6] is described as follows: qHTS assay for small molecule activators of the p53 signaling pathway (AID 651743; active means well fitted activation curve with a large enough effect in the signal ratio, not every such curve was filed as active; the % refers to the signal ratio; further: series mostly up to about 92 µM; % of control where 0% means no effect). Conditions: HCT-116 p53RE-bla, beta-lactamase FRET ratio, 16 h; activation: hits give high values. Put shortly: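 Screen for p53 pathway agonists uses stably transfected p53RE-bla HCT-116 cells, 4,000 per well, treated 16 h at 37 C with compounds in DMSO.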
The target of test [7] is Tumor necrosis factor (Homo sapiens) (UniProt P01375). Kind of test: qHTS assay to identify small molecules that stimulate Tumor Necrosis Factor-alpha (TNF-alpha) secretion (AID 651757; active means well fitted curve in the direction sought with a large enough effect in the signal ratio; the % refers to the signal ratio; further: 0% is about no effect). Put shortly: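 THP-1 cells were exposed to compounds for 17 hrs at 37 C, after which secreted TNF-alpha was measured by homogeneous HTRF (TR-FRET) using cryptate- and XL665-labeled anti-TNF-alpha antibodies, read after 3 hr at room temperature.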

The nature of test [8]: qHTS assay for environmental chemicals that activate the Aryl hydrocarbon Receptor (AhR) signaling pathway (AID 651777). Further: % of control where 0% means no effect; nearly all actives have a fitted effect of over 15% in size. Conditions: 1A2-DRE human hepatoma cells, luciferase, 24 h; activation: hits give high values. An outline of the steps: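 1A2-DRE human hepatoma reporter line; 1,200 cells/well; cmpd or DMSO 24 h, 37 C/5% CO2; One-Glo 30 min RT; luciferase lum.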
Test [9] can be described thus: Cell Proliferation Assay against the TMD8 Cell Line (Caspase readout at 16 hrs) (AID 651712). Further: potency means the concentration at half of the fitted maximal effect. The note with it: TMD8 lymphoma cells, caspase activation luminescence. The text has this:
One class of targeted therapeutics showing early clinical success in killing of ABC DLBCL lines are small molecule inhibitors of the Bruton tyrosine kinase (BTK) 11. Thus, we chose to investigate what additional compounds, if any, would synergize with the BTK inhibitor Ibrutinib (PCI-32765).
Prior to any combination assays, using an NCATS developed oncology compound library called the Mechanism of Interrogation Plate (MIPE), two well studied ABC DLBCL lines (TMD8 and HBL1) were screened using a cell viability assay (CellTiterGlo) and a 12-point titration series for each single agent. These initial experiments offered insight into the concentration range that offered the best coverage of activity and non-activity to assure relevant data is generated. […]
A total of 500 log growing TMD8 cells are seeded per well in 5 uL of a RPMI with glutamine (or Glutamax), without phenol red plus 5% FBS and 1X Pen/Strep into 1536 -solid white high base tissue culture treated Greiner One Bio Plates (789173-F) using a multidrop combi dispenser and a small sterile cassette. […] The plates are then spun at 1000 rpms to remove bubbles and incubated for 15 minutes at room temperature before read on a ViewLux using a luminescent filter with a 10 second exposure. The relative luciferase units are used to calculated percent activity using DMSO as 0% and Bortezomib as 100%.

Several values for one entry are separate records, joined by “and”; a condition that tells them apart may be missing. Equal entries are not always repeated. Values without a mark were called inactive. Records with an inconclusive call do not appear. Activity calls are given as the source filed them. Unless noted, the call rests on the fitted dose curve; in most records, active means well fitted activation curve with a large enough effect; inconclusive means small, poorly fitted or top-dose-only effect; inactive means flat fitted curve, though single readings scatter.

Chain of Tumor necrosis factor (Homo sapiens) (P01375 whole entry, looked up): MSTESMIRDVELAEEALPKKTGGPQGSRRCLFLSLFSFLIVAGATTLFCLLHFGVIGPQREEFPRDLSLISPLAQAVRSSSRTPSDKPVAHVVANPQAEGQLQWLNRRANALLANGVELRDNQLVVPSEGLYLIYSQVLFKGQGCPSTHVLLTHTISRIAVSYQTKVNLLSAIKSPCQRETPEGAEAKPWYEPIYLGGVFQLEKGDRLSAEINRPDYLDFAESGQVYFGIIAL
Chain of Peroxisome proliferator-activated receptor alpha (Homo sapiens) (Q07869 whole entry, looked up): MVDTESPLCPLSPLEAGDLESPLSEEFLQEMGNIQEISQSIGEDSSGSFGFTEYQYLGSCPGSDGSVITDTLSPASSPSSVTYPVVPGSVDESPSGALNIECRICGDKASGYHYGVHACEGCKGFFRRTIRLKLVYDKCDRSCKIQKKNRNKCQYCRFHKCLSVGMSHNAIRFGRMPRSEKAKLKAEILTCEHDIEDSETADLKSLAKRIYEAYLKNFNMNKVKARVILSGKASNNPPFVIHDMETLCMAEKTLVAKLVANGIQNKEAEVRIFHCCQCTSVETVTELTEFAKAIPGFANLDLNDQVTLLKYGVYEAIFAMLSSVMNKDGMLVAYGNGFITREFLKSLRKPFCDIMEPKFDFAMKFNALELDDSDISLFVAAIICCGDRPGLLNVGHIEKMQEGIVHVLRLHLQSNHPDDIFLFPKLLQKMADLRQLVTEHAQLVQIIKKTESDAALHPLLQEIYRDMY

As for `Oc1ccc(O)cc1`, the Potency in test [1] is 2.11 µM (active); in test [4], 66.8 µM (active). For the same compound, in test [2], the activation was -1.26%. In addition, the Potency entry in test [3] was “inactive”. For the same compound, the max response in [5] is -2.94%.

Consider `O=C1OC(c2ccc(O)cc2)(c2ccc(O)cc2)c2ccccc21`, for which the Potency result in test [1] and in [4] was “inactive” throughout. Besides, the activation is 9.17% and -8.34% in test [6]; -1.2% and -2.62% in test [2]. The compound was called inactive in [7]. In addition, the max response in test [5] is -2.04% and -2.85%.

On to `COC1=CC(=O)C[C@@H](C)[C@]12Oc1c(Cl)c(OC)cc(OC)c1C2=O`, for which the activation in [2] was -1.44%; in test [8], 0.113%. In addition, the Potency entry in test [3] and in test [4] was “inactive” throughout. In addition, the max response in test [5] is 2.03%.

In the case of `CC(C)(Oc1ccc(Cl)cc1)C(=O)O`, in test [1], the Potency result is “inactive”. For the same compound, the values for the activation in test [6] and in [8] were 0.845% and -2.05%, respectively. For the same compound, the max response in [5] is 8.18%.

Regarding `COc1cccc2c1C(=O)c1c(O)c3c(c(O)c1C2=O)C[C@@](O)(C(C)=O)C[C@@H]3O[C@H]1C[C@H](N)[C@H](O)[C@H](C)O1`, the Potency in test [3] is 6.68 µM (active). Moreover, in test [5], the max response was -9.3%.

On to `CC/C(=C(/CC)c1ccc(O)cc1)c1ccc(O)cc1`, for which the Potency in test [1] was 24.3 µM (active) and 29.8 µM (active). Besides, the activation is 37.6% in [6]; -2.75% and -1.46% in [8]. In addition, in test [7], the result was inactive. Moreover, the max response in test [5] was -0.699% and -4.24%.

With `Nc1ccn([C@@H]2O[C@H](CO)[C@@H](O)C2(F)F)c(=O)n1`, the Potency in test [9] was 38.2 nM (active).

With `CC(O)C(=O)O` (stereo unspecified), the Potency result in test [1], in test [3] and in [4] was “inactive” in each case. For the same compound, the activation in test [6] is -0.0251%; in test [2] it was -0.579%; in test [8] it was -0.164%. In addition, the compound was called inactive in test [7]. The max response in test [5] is -0.871%.
